Compounds with a hit are over-represented: about 19% of the library has one in this group of screens.
IL-1B inflam inh: inflammasome signaling inhibition, IL-1 beta readout; THP-1 LPS/ATP IL-1B secretion, AlphaLISA, 16 h; active compounds read low; activity change, % at 57.5 µM; hit rate 4.7% among 360,000; in the data active means activity change below about -50%; inconclusive means mostly about -30% to -49%; further: on the % scale 0 is the no-effect control and ±100 the full control effect
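Secreted IL-1B measured by AlphaLISA bead assay after 16 h compound exposure of THP-1 cells; compounds (final up to 57.5 uM) added 1 h before LPS (250 ng/mL) and ATP (1.25 mM) stimulation; lower signal means less secretion.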
TDP1 block: blocks human tyrosyl-DNA phosphodiesterase 1. Q9NUW8. recombinant TDP1, AlphaScreen DNA substrate cleavage. Potency, µM (doses to about 130 µM), without a hit: at the highest dose activity change, negative = inhibition, actives largely listed as inhibitors. hit rate 0.28% among 350,000. AID 485290; further: potency means the concentration at half of the fitted maximal effect; on the % scale 0 is the no-effect control and ±100 the full control effect; nearly all actives have a fitted effect of over 40% in size
Target sequence (Q9NUW8 whole entry, looked up): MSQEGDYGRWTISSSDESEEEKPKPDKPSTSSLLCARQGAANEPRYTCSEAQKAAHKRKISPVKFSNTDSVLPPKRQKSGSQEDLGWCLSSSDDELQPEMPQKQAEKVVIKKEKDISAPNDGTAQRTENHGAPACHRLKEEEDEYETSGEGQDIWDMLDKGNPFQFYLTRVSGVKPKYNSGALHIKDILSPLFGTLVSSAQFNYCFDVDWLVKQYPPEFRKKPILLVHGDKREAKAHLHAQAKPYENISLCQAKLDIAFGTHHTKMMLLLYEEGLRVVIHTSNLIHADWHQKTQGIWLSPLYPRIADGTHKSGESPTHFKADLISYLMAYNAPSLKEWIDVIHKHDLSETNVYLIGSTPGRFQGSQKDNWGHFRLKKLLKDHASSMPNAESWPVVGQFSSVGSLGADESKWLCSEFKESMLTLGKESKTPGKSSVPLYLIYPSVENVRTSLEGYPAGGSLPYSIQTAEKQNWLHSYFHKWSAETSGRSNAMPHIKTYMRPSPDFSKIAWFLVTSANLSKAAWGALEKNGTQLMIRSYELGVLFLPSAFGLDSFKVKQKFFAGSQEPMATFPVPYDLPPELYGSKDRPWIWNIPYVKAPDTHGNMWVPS
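Tdp1 1 nM final; 15 min RT w/ cpd; substrate 15 nM, 5 min; beads 10 ug/ml, 10 min; AlphaScreen read. Neg ctrl: no enzyme.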
TGFb inhibitor: blocks TGF-b signaling; HepG2 CAGA-GFP TGF-b/SMAD3 reporter, GFP fluorescence, 18 h; TGF-beta stimulated, 500 pg/mL final; Potency, µM (highest dose often 46.1 µM), without a hit: at the top dose activity, negative = inhibition, hits mostly inhibitors; hit rate 1.2% among 410,000; further: potency means the concentration at half of the fitted maximal effect; on the % scale 0 is the no-effect control and ±100 the full control effect; nearly all actives have a fitted effect of over 65% in size
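GFP signal (ex488/em500-530) from TGF-beta-stimulated HEPG2 CAGA-GFP cells, 500 pg/mL final, 18 h at 37 degrees C in DMEM plus 1% FBS, normalized to unstimulated and DMSO-stimulated controls.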
HepG2 tox: HepG2 cytotoxicity, counter-screen for TGF-b inhibitors. HepG2 CAGA-GFP viability, ATP luminescence, 18 h. Potency, µM (series often up to 46.1 µM), inactives show at the highest dose activity change, negative = cytotoxicity, most hits filed as cytotoxic. hit rate 0.76% among 410,000. AID 588856; further: potency means the concentration at half of the fitted maximal effect
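CellTiter-Glo luminescence gave cytotoxicity after 18 hours at 37 degrees C. The cells were HepG2 CAGA-GFP in 1% FBS DMEM, stimulated with 500 pg/mL TGF-beta after compound addition. %Activity was normalised to no-cell wells (complete cell-killing) and DMSO (no toxicity), and curves were fitted and classified.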
DT40 TDP1 CPT: DT40-hTDP1 cell growth loss with CPT. chicken DT40 Tdp1-/-;hTDP1 cells + 20 nM CPT, ATP luminescence, 48 h. Potency, µM (titrated, usually from 46.2 µM), without a hit: at the highest dose activity change, negative = growth inhibition, hits mostly inhibitors. hit rate 12% among 420,000; further: potency means the concentration at half of the fitted maximal effect; on the % scale 0 is the no-effect control and ±100 the full control effect; nearly all actives have a fitted effect of over 55% in size
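Cell growth measured by CellTiter-Glo luminescence after a minimum 48 h, 37 C compound exposure with 20 nM CPT in Tdp1-knockout DT40 cells stably expressing hTDP1, seeded 400/well; qHTS titration format.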
TDP1 cell noCPT: qHTS for Inhibitors of human tyrosyl-DNA phosphodiesterase 1 (TDP1): qHTS in cells in absence of CPT. DT40 Tdp1-/- hTDP1 cells, no CPT, ATP luminescence, 48 h. Potency, µM (titrated, usually from 46.2 µM), for the others: top-dose activity change, negative = growth inhibition, usual class: inhibitors. hit rate 15% among 420,000; further: potency means the concentration at half of the fitted maximal effect; on the % scale 0 is the no-effect control and ±100 the full control effect; nearly all actives have a fitted effect of over 55% in size
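Stably hTDP1-transfected Tdp1-null chicken DT40 cells were treated with library compounds minus camptothecin and grown for at least 48 hr at 37 °C, after which cellular ATP was quantified by luminescence.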
* hit, by the source's call; i = inactive; u = inconclusive; x = not tested or not shown; ! = not confirmed by another sample; [ ] = another dose, or the depositor's remark. Unless noted, the call rests on the fitted dose curve; in most records, active means well fitted curve in the direction sought with a large enough effect; inconclusive means small, poorly fitted or top-dose-only effect, or another doubt; inactive means no such curve, though single readings can be large; an effect the other way counts as inactive or inconclusive.

SMILES | IL-1B inflam inh | TDP1 block | TGFb inhibitor | HepG2 tox | DT40 TDP1 CPT | TDP1 cell noCPT
c1ccc(-c2nc(NCc3ccco3)c3ccccc3n2)nc1 | 97 | 9% | -26% | -41% | 2.6µM* | 2.6µM*
CC(C)N(C(=S)Nc1ccc(S(=O)(=O)N2CCOCC2)cc1)c1ccccc1 | 3 | 2% | 21% | -16% | -18% | u
CCOC(=O)N1CCN(C(C(=O)NC2CCCC2)c2ccco2)CC1 (stereo not given) | 12 | x | x | x | u | -1%
CCCCCCCNC(=O)C1(CC2CC(c3ccccc3)=NO2)CCN(C(=O)c2ccccc2)CC1 (stereo not given) | 0 | 0% | u | -5% | u | 16µM*
O=S(=O)(Nc1ccc(-c2ccc(N3CCCC3)nn2)cc1)c1ccc(Cl)cc1 | x | 4% | 0% | -24% | 15µM* | u
O=C(NC(=S)Nc1cccnc1)c1ccccc1 | 1 | 0% | 13% | 7% | -9% | -19%
CN(CCc1ccccc1)C(=O)c1ccc(NC(=O)Cc2cccc(NC(=O)C3CCN(C(=O)C4CCCCC4)CC3)c2)cc1 | 21 | x | u | 5% | u | 21µM*
COc1ccc(CCN(Cc2cccs2)S(=O)(=O)c2ccc(-n3cnnn3)cc2)cc1OC | -19 | 2% | -20% | -19% | 12µM* | u
Cc1cccc(N2CCN(S(=O)(=O)c3c(C(=O)N4CCC(C)CC4)c(C)n(C)c3C)CC2)c1C | x | 9% | -6% | -24% | -114% | 23µM*
CC(Sc1cn(CCNC(=O)c2ccccc2F)c2ccccc12)c1ccccc1 (stereo not given) | x | 5% | u | -21% | u | 21µM*
COc1ccc([C@H]2C[C@H](n3cc(COC(=O)c4ccccc4)nn3)[C@@H](O)CN2Cc2cccs2)cc1 | -1 | x | 10% | -4% | u | 18µM*
CC(=O)Nc1cc(-c2ccccc2N(C)C)cn2c(-c3ccccc3)cnc12 | 6 | x | -24% | -26% | 16µM* | 23µM*
O=C(Cn1c(NCCO)nc2ccccc21)c1ccc(F)cc1 | -4 | 3% | 5% | 0% | -13% | -12%
COc1cccc(NC(=O)CCS(=O)(=O)c2ccc3c(c2)oc(=O)n3C)c1 | 1 | 1% | 24% | -2% | 1% | -25%
CCOc1ccc(C(=O)NNC(=O)c2cc(S(=O)(=O)N3CCOCC3)ccc2Cl)cc1 | 20 | 0% | -1% | -2% | 12% | -6%
CCn1c(C)cc(O)c(C(=O)Nc2cccc(Cl)c2)c1=O | 0 | -9% | 4% | 13% | u | 3.7µM*
COc1ccc(-n2c(C)nc3c(cnn3-c3ccc(C)c(C)c3)c2=O)cc1 | -7 | 6% | -24% | -42% | 23µM* | 15µM*
O=C(NCCn1cc(SCc2cccc(F)c2)c2ccccc21)c1cccc(C(F)(F)F)c1 | x | 8% | u | -48% | u | 16µM*
CCn1cc(CN2CCCC(C(=O)c3ccc(-c4ccccc4)cc3)C2)cn1 (stereo not given) | -90* | 3% | -29% | -28% | u | 26µM*
CCOc1ccc(-n2ccnc(SCC(=O)Nc3ccc(OC)cc3OC)c2=O)cc1 | -10 | -2% | u | -8% | 21µM* | 23µM*
COc1ccc(NC2=C(NC(C)=O)C(=O)c3ccccc3C2=O)cc1 | -5 | x | -35% | -24% | 13µM* | 18µM*
COc1ccc(NC(=O)c2cnc(SC)nc2)cc1 | 9 | 4% | 7% | 4% | 15µM* | 12µM*
C[n+]1ccn(CC(=O)c2cc(C(C)(C)C)c(O)c(C(C)(C)C)c2)c1 | u | 1% | -9% | -17% | u | u
Cc1ccc(C)c(NC(=O)CSc2nncn3c2cc2sccc23)c1 | x | 3% | -1% | -19% | u | u
Cc1ccc(-n2c(O)c(C=NCc3ccccn3)c3ccccc3c2=O)cc1C | -67* | 4% | -5% | -16% | 8.2µM* | 26µM*
SMILES | IL-1B inflam inh | TDP1 block | TGFb inhibitor | HepG2 tox | DT40 TDP1 CPT | TDP1 cell noCPT
Cc1c(-c2ccccn2)c(=O)[nH]n1-c1ccc(F)cc1 | 28 | 6% | 0% | 0% | 4% | -13%
CCCCn1c(-c2ccc(C(C)(C)C)cc2)nc2cc3[nH]c(=O)c(C(C)C)nc3cc21 | 27 | x | 7% | -2% | u | 15µM*
NC(=O)Cn1cc(/C=N\NS(=O)(=O)c2ccc(F)cc2)c2ccccc21 | i | -2% | -4% | 9% | -3% | 23µM*
CC(Sc1nc(=O)cc(N)n1CCc1ccccc1)C(=O)Nc1ccc(Cl)cc1 (stereo not given) | x | 2% | -6% | -16% | u | u
Cc1ccc(Cn2ccnc2SCC(=O)Nc2ccc3c(c2)OCCO3)cc1 | x | 13% | -5% | -8% | -13% | -7%
COC(C[C@@H]1O[C@H]1C(=O)[C@@H](C)OCc1ccccc1)OC | u | x | u | -83% | 18µM* | -70%
COc1ccc(S(=O)(=O)NCc2cccn2Cc2cc(C)ccc2C)cc1OC | x | 9% | -27% | -24% | -30% | u
CCOc1cc(CNc2ccc(N3CCOCC3)cc2)cc(Br)c1OCC | u | 11% | 0% | -23% | u | 16µM*
Cc1cc(C)cc(-n2c(SCC(=O)Nc3ccccc3F)nc3c(oc4ccccc43)c2=O)c1 | x | -1% | -3% | -4% | 16µM* | 7.3µM*
C=CCNc1nc(Nc2ccc(-c3nc4ccccc4o3)cc2)nc(N2CCOCC2)n1 | -7 | 8% | u | -45% | 29µM* | 26µM*
CC(=O)c1ccc(NC(=O)c2cnn(-c3cccc(F)c3)c2-n2cccc2)cc1 | x | 3% | 0% | -4% | u | 23µM*
CC(C)Oc1cc(F)ccc1-c1cc(C(=O)Nc2ccc(C(C)C)cc2)[nH]n1 | 5 | x | 3% | -17% | 18µM* | 15µM*
COc1ccc(S(=O)(=O)N(C)C[C@@H]2Oc3cc(Br)ccc3S(=O)(=O)N([C@H](C)CO)C[C@@H]2C)cc1 | -20 | x | 15% | -31% | u | 16µM*
Cc1[nH]c(C)c2c(=O)[nH]ncc12 | -12 | 5% | -1% | -36% | -19% | -19%
Cc1ccc(SCC(=O)OCC(=O)N(CCC#N)c2ccccc2)cc1C | 12 | -5% | -2% | 1% | -3% | 2%
